The record followed here is PubChem BioAssay (NCATS).

Structures are written as SMILES. Where “and” joins values, the source holds several entries; their conditions need not be identical. Equal entries are not always repeated. Records with an inconclusive call do not appear. Values without a mark were called inactive. Calls of active or inactive are those of the source. Calls come from the whole dose curve; as a rule, active = well fitted curve in the direction sought with a large enough effect; inconclusive = small, poorly fitted or top-dose-only effect, or another doubt; inactive = no such curve, though single readings can be large; an effect the other way counts as inactive or inconclusive.

The subject of one assay is HaCat. The assay is described as follows: Cytotoxic Profiling of Annotated Libraries Using Quantitative High-Throughput Screening (AID 1296008). Note: nearly all actives have a fitted effect of over 60% in size. As to conditions: Five cell lines viability, CellTiter-Glo ATP luminescence, 48-72 h; max response: hits give low values. In a few lines: (§1)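 Cells exposed to compounds for 48 or 72 hr at 37 degrees Celsius. Viability read as ATP-coupled luminescence with CellTiter-Glo after 10 min at room temperature.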
(In ATP-based viability assays light output follows the ATP content of the culture.)

For the next assay, the system named is KB-3-1. The description is as above. As to conditions: Five cell lines viability, CellTiter-Glo ATP luminescence, 48-72 h; max response: hits give low values. In a few lines:
as §1

For the next assay, the system named is NIH3T3. The description is as above. As to conditions: Five cell lines viability, CellTiter-Glo ATP luminescence, 48-72 h; max response: hits give low values. The procedure, abridged: as §1
Another assay concerns MCC-13. Put plainly: qHTS assay to identify novel small-molecules to repurpose for Merkel cell carcinoma treatment (AID 1296009). Note: nearly all actives have a fitted effect of over 60% in size. As to conditions: MCC and control cell lines, CellTiter-Glo viability, 72 h; series mostly up to 46 µM. In a few lines:
(§2)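 Cells were treated for 72 hr at 37 degree celsius with compounds in 8- or 11-point dose response. Viability was read by CellTiter-Glo luminescence, normalized to no-cell (cytotoxicity) and DMSO controls.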

For a further assay, the system named is MKL-1. The assay is described as above. As to conditions: MCC and control cell lines, CellTiter-Glo viability, 72 h; series mostly up to 46 µM. The procedure, abridged: as §2
Another assay has as its system MKL-2. The assay is described as above. Particulars: MCC and control cell lines, CellTiter-Glo viability, 72 h; series mostly up to 46 µM. The procedure, abridged: as §2
In another assay the test system is UISO. The description is as above. As to conditions: MCC and control cell lines, CellTiter-Glo viability, 72 h; series mostly up to 46 µM. In a few lines: as §2
The next assay has as its system WaGa. The description is as above. As to conditions: MCC and control cell lines, CellTiter-Glo viability, 72 h; series mostly up to 46 µM. In a few lines: as §2
The next assay relates to C33A. The assay is described as follows: Primary qHTS to identify gynecologic anti-cancer compounds using libraries of approved drugs and bioactive compounds (AID 1345084). Note: nearly all actives have a fitted effect of over 55% in size. As to conditions: Gynecologic cancer cell panel viability, ATPlite luminescence, 48 h; series mostly up to 57.5 µM. The procedure, abridged:
(§3)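 Cell viability after 48 h drug treatment, ATPlite luminescence readout; five doses.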
Background: qHTS replaces the single test concentration by a dilution series.

For a further assay, the system named is CASKI. Described as above. As to conditions: Gynecologic cancer cell panel viability, ATPlite luminescence, 48 h; series mostly up to 57.5 µM. The procedure, abridged: as §3
Another assay concerns HeLa. The assay is described as above. Particulars: Gynecologic cancer cell panel viability, ATPlite luminescence, 48 h; series mostly up to 57.5 µM. The procedure, abridged:
as §3

The subject of a further assay is Hek293T. The description is as above. Particulars: Gynecologic cancer cell panel viability, ATPlite luminescence, 48 h, control line for the selectivity index; series mostly up to 57.5 µM. The procedure, abridged: as §3
For the next assay, the system named is JEG-3. The description is as above. Particulars: Gynecologic cancer cell panel viability, ATPlite luminescence, 48 h; series mostly up to 57.5 µM. The procedure, abridged: as §3
Another assay relates to MCC-26. The assay is described as follows: qHTS assay to identify novel small-molecules to repurpose for Merkel cell carcinoma treatment (AID 1296009). Note: nearly all actives have a fitted effect of over 60% in size. As to conditions: MCC and control cell lines, CellTiter-Glo viability, 72 h; series mostly up to 46 µM. The procedure, abridged: as §2
For another assay, the system named is CAOV3. Put plainly: Primary qHTS to identify gynecologic anti-cancer compounds using libraries of approved drugs and bioactive compounds (AID 1345084). Note: nearly all actives have a fitted effect of over 55% in size. As to conditions: Gynecologic cancer cell panel viability, ATPlite luminescence, 48 h; series mostly up to 57.5 µM. In a few lines: as §3
The subject of the next assay is Es-2. The assay is described as above. As to conditions: Gynecologic cancer cell panel viability, ATPlite luminescence, 48 h; series mostly up to 57.5 µM. The procedure, abridged: as §3
Another assay deals with OV90. Described as above. Particulars: Gynecologic cancer cell panel viability, ATPlite luminescence, 48 h; series mostly up to 57.5 µM. The procedure, abridged:
as §3
% is set by controls: 0 for no effect and ±100 for the full control effect; potency is the fitted concentration of half-maximal effect.

As to `CNC(=O)c1nn(C)c2c1C(C)(C)Cc1cnc(Nc3ccc(N4CCN(C)CC4)cc3)nc1-2`, the Potency with HaCat was 1.66 µM (active) and 2.06 µM (active); with KB-3-1, 3.32 µM (active) and 2.31 µM (active); in the assay with NIH3T3 it was 1.3 µM (active); with MCC-13 it was 5.9 µM (active); in the assay on MKL-1, 4.69 µM (active); with MKL-2 it was 5.26 µM (active). Besides, the Potency was 0.235 µM (active) in the assay with UISO; 5.9 µM (active) with WaGa; 0.631 µM (active) with C33A; 15.8 µM (active) in the assay with CASKI; 2.82 µM (active) with HeLa; 7.94 µM (active) in the assay with Hek293T. Besides, the Potency in the assay with JEG-3 was 11.2 µM (active).

Consider `COCCn1c2c([n+](Cc3cnccn3)c1C)C(=O)c1ccccc1C2=O`, for which the Potency in the assay with HaCat was 74.3 nM (active); in the assay on KB-3-1, 14.8 nM (active); with NIH3T3, 16.6 µM (active); with MCC-13 it was 0.59 µM (active); in the assay on MCC-26, 0.296 µM (active); in the assay on MKL-1, 0.0023 µM (active). Further, the Potency was 0.0187 µM (active) in the assay on UISO and 0.0132 µM (active) in the assay on WaGa.

Take `C=CC(=O)Nc1cc2c(Nc3ccc(F)c(Cl)c3)ncnc2cc1OCCCN1CCOCC1`: the Potency with HaCat was 9.4 nM (active); in the assay on NIH3T3 it was 4.73 µM (active); in the assay on CAOV3, 10 µM (active); in the assay on CASKI, 8.91 µM (active). Moreover, the molecule was called inactive in the assay with KB-3-1. The Potency entry in the assay with MCC-13, in the assay on MCC-26, in the assay on Es-2, with HeLa, in the assay with Hek293T and in the assay with JEG-3 was “inactive” in each case. In addition, in the assay on OV90, the Potency entry was “inactive”.

For `CCCCc1nc2cc(C=CC(=O)NO)ccc2n1CCN(CC)CC`, the Potency with HaCat is 4690 nM (active); in the assay with KB-3-1 it was 2640 nM (active); in the assay on NIH3T3 it was 4.18 µM (active); in the assay with MCC-13, 7.43 µM (active); in the assay on MCC-26 it was 8.33 µM (active); with MKL-1 it was 3.32 µM (active). Besides, the Potency is 0.526 µM (active) with MKL-2 and 0.372 µM (active) with WaGa.

For `CN(C)Cc1c(C(=O)NCCOc2ccc(C(=O)NO)cc2)oc2ccccc12`, the Potency in the assay with HaCat was 4110 nM (active); in the assay on KB-3-1, 1.48 µM (active) and 1.3 µM (active); in the assay on NIH3T3 it was 3.72 µM (active) and 3.26 µM (active); with MCC-13, 8.33 µM (active); with MCC-26 it was 7.43 µM (active); in the assay with MKL-2, 0.662 µM (active). For the same molecule, the Potency was 0.332 µM (active) with WaGa; 4.47 µM (active) in the assay with C33A; 3.98 µM (active) in the assay on CASKI; 5.01 µM (active) in the assay with Es-2; 2.82 µM (active) in the assay on HeLa; 2.82 µM (active) in the assay with Hek293T. Also, the Potency with JEG-3 was 3.55 µM (active); with OV90 it was 1.58 µM (active).

With `CC[C@@H]1C(=O)N(C)c2cnc(Nc3ccc(C(=O)NC4CCN(C)CC4)cc3OC)nc2N1C1CCCC1`, the Potency is 33.2 nM (active) in the assay with HaCat; 8.3 nM (active) with KB-3-1; 1.87 µM (active) in the assay on NIH3T3; 0.662 µM (active) in the assay on MCC-13; 0.0235 µM (active) in the assay with MKL-1; 3.32 µM (active) in the assay with MKL-2. In addition, the Potency with WaGa is 4.69 µM (active).

Consider `COc1cc2ncnc(Nc3ccc(F)c(Cl)c3)c2cc1NC(=O)C=CCN1CCCCC1`, for which the max response is -96.7% in the assay with HaCat and -20.4% in the assay on NIH3T3. For the same molecule, the molecule was called inactive in the assay on KB-3-1. The Potency entry in the assay with MCC-13 and with MCC-26 was “inactive” throughout. Besides, the Potency with MKL-2 was 3.72 µM (active).

Consider `COC(=O)Nc1ccc(-c2nc(N3CCOCC3)c3cnn(C4CCN(Cc5cccnc5)CC4)c3n2)cc1`, for which the Potency is 13200 nM (active) in the assay on HaCat; 132 nM (active) and 1.64 µM (active) with KB-3-1; 83.3 nM (active) and 920 nM (active) with NIH3T3; 14.8 µM (active) in the assay on MCC-13; 8.33 µM (active) in the assay on MCC-26; 1.87 µM (active) in the assay on UISO. Also, the Potency in the assay on CAOV3 is 8.91 µM (active); with Es-2, 4.47 µM (active); with HeLa, 25.1 µM (active); with Hek293T it was 2.24 µM (active); with OV90 it was 4.47 µM (active).

On to `COc1cc2c(Nc3ccc(NC(=O)c4ccccc4)cc3)ncnc2cc1OCCCN1CCOCC1`, for which the Potency in the assay with HaCat was 7310 nM (active); with NIH3T3, 14.6 µM (active); with C33A it was 25.1 µM (active); in the assay on OV90, 25.1 µM (active). In the assay with KB-3-1, the max response was -17.8%. Besides, the Potency result in the assay with MCC-13, in the assay with MCC-26, with MKL-2, in the assay on UISO, in the assay with Es-2 and with Hek293T was “inactive” throughout.

Take `CC(C)CC(=O)Nc1n[nH]c2c1CN(C(=O)C1CCN(C)CC1)C2(C)C`: the Potency was 9.35 µM (active) and 2.31 µM (active) with HaCat; 2.35 µM (active) and 2.91 µM (active) in the assay on KB-3-1; 16.6 µM (active) in the assay with NIH3T3; 18.7 µM (active) in the assay with MCC-26; 2.64 µM (active) in the assay on MKL-2; 5.26 µM (active) with UISO. Also, the Potency in the assay on C33A is 6.31 µM (active); with Es-2, 7.08 µM (active); in the assay with HeLa, 3.16 µM (active); in the assay on Hek293T it was 3.98 µM (active); in the assay with OV90 it was 7.94 µM (active). Further, the Potency result in the assay on MCC-13 and in the assay on JEG-3 was “inactive” in each case.

Turning to `NC(=O)Nc1cc(-c2cccc(F)c2)sc1C(=O)N[C@H]1CCCNC1`, the Potency in the assay with HaCat is 8.33 µM (active) and 1.3 µM (active); in the assay with KB-3-1 it was 2.09 µM (active) and 1.03 µM (active); with NIH3T3 it was 418 nM (active) and 291 nM (active); in the assay on MCC-13, 14.8 µM (active); in the assay with MCC-26, 11.8 µM (active); with MKL-1, 3.32 µM (active). For the same molecule, the Potency with UISO is 4.18 µM (active); with WaGa, 5.26 µM (active); in the assay with C33A it was 1.12 µM (active); in the assay on CASKI, 1.78 µM (active); with Es-2, 0.631 µM (active); in the assay on HeLa, 1.78 µM (active). Further, the results for the Potency in the assay with Hek293T and with OV90 were 1 µM (active) and 2.82 µM (active), respectively.

Turning to `CC(NCc1ccc2c(c1)nc(NC(=O)c1ccc(-c3cn[nH]c3)s1)n2CC(C)(C)O)C(C)(C)C` (stereo not drawn), the Potency in the assay with HaCat is 743 nM (active); in the assay with KB-3-1, 209 nM (active); in the assay on NIH3T3 it was 0.59 µM (active); with MCC-13 it was 2.35 µM (active); in the assay with MCC-26, 1.48 µM (active); in the assay on MKL-1, 0.332 µM (active). In addition, the Potency in the assay with UISO was 1.32 µM (active); with WaGa it was 0.526 µM (active).

Consider `Cn1c2cc(S(C)=O)sc2c2cnn(Cc3cccc(N)c3)c(=O)c21` (stereo not drawn), for which the max response in the assay on HaCat was -2.01%; with KB-3-1, -13.5%; in the assay with NIH3T3 it was -11.6%. Also, the Potency result in the assay with MCC-13, in the assay on MCC-26, with MKL-1, in the assay on MKL-2 and in the assay on WaGa was “inactive” throughout.
